# Measurements taken from PubChem BioAssay (NCI).
# Compounds without any hit were thinned out: in the full panel of roughly 83,000, 20% have a hit.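 48-hour exposure, single concentration, 96-well plates; percent growth endpoint where 0 means no net growth. Active: below 10.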 Unmarked numbers belong to inactive results. Activity calls are given as the source filed them.
# Legend:
# Assay in all cases: NCI-60 one-dose screen, 48 h (100 = growth as untreated, 0 = no growth, -100 = all killed)
# Conditions in all cases: 10 µM unless noted
# SR leukemia = test system: SR leukemia
# RPMI-8226 leukemia = test system: RPMI-8226 leukemia
# OVCAR-8 ovarian = test system: OVCAR-8 ovarian
# OVCAR-5 ovarian = test system: OVCAR-5 ovarian
# OVCAR-4 ovarian = test system: OVCAR-4 ovarian
# SK-OV-3 ovarian = test system: SK-OV-3 ovarian
# IGROV1 ovarian = test system: IGROV1 ovarian
# OVCAR-3 ovarian = test system: OVCAR-3 ovarian
# HS 578T breast = test system: HS 578T breast
# NCI/ADR-RES ovarian = test system: NCI/ADR-RES ovarian
# T-47D breast = test system: T-47D breast
# BT-549 breast = test system: BT-549 breast
# MDA-MB-435 melanoma = test system: MDA-MB-435 melanoma
# SW-620 colon = test system: SW-620 colon
# MCF7 breast = test system: MCF7 breast
# HCT-116 colon = test system: HCT-116 colon
# HCC-2998 colon = test system: HCC-2998 colon
# KM12 colon = test system: KM12 colon
SMILES,growth (SR leukemia),growth (RPMI-8226 leukemia),growth (OVCAR-8 ovarian),growth (OVCAR-5 ovarian),growth (OVCAR-4 ovarian),growth (SK-OV-3 ovarian),growth (IGROV1 ovarian),growth (OVCAR-3 ovarian),growth (HS 578T breast),growth (NCI/ADR-RES ovarian),growth (T-47D breast),growth (BT-549 breast),growth (MDA-MB-435 melanoma),growth (SW-620 colon),growth (MCF7 breast),growth (HCT-116 colon),growth (HCC-2998 colon),growth (KM12 colon)
CCN(CC)CCOc1ccc(C(=O)/C=C\c2ccc(Cl)cc2Cl)cc1,-15.4% (active),-23.9% (active),53.3%,68%,52.6%,43.2%,32.2%,9.56% (active),66.2%,49.9%,29.9%,31.6%,27.3%,-55.1% (active),-48.1% (active),-90.2% (active),24.2%,-43.2% (active)
CCN(CC)c1ccc(-c2cc(-c3cc(OC)c(OC)c(OC)c3)nc(N3CCC(O)CC3)c2C#N)cc1,12%,-11.8% (active),10.6%,2.43% (active),40.5%,-5.1% (active),2.12% (active),-58.6% (active),-13.8% (active),5.08% (active),2.08% (active),-1.42% (active),-40.8% (active),9.95% (active),-33.3% (active),-51% (active),-10.5% (active),-26.8% (active)
CCOC(=O)NC(=S)n1oc(=O)c2ccccc21,114%,101%,102%,96.6%,96.5%,104%,100%,105%,104%,105%,99.2%,111%,101%,97.5%,100%,101%,101%,103%
Nc1cccc(-c2ccc(COc3ccc(CC4SC(=O)NC4=O)cc3)cc2)c1 (stereo not given),26.8%,53.8%,70.1%,92.2%,56.4%,62.1%,57.5%,49.9%,59.8%,47.1%,50.3%,58.7%,-17.7% (active),34.2%,37.7%,32.1%,87.4%,33.3%
CC(C)(Sc1cc(C(C)(C)C)c(O)c(C(C)(C)C)c1)Sc1cc(C(C)(C)C)c(OC(=O)CCC(=O)O)c(C(C)(C)C)c1,78.6%,30.3%,41.3%,87%,67%,80.3%,55.9%,46.8%,67.4%,61.5%,31.4%,54.8%,47.2%,44.9%,35.8%,28.3%,42.9%,33.3%
CC(=O)c1c(Nc2cccc(F)c2)[nH]c2c(Cl)cc(Cl)c(Cl)c2c1=O,14.8%,-8.11% (active),7.74% (active),15.3%,13.5%,1.25% (active),17.9%,14.8%,4.68% (active),3.89% (active),-11.1% (active),8.92% (active),2.08% (active),9.59% (active),2.73% (active),5.08% (active),10.7%,4.18% (active)
COC1C(O)CC(OC2CC(OC3CC(O[C@@H]4C(=O)c5c(cc6cc(OC7CC(OC8CC(O)C(O)C(C)O8)C(O)C(C)O7)c(C)c(O)c6c5O)CC4[C@H](OC)[C@@H](O)C(C)=O)OC(C)C3O)OC(C)C2O)OC1C (stereo not given in full),4.82% (active),7.39% (active),8.72% (active),12%,16.9%,22.2%,17.4%,5.36% (active),21.7%,68.8%,1.23% (active),-1.59% (active),5.77% (active),14.9%,4.58% (active),4.98% (active),-50% (active),14.7%
O=C(/C=C/c1ccccc1)c1ccc(-n2cc(CN3CCN(c4cc5c(cc4F)c(=O)c(C(=O)O)cn5C4CC4)CC3)nn2)cc1,24.1%,-0.509% (active),62%,92.2%,89.7%,80%,84%,91.5%,67.4%,87%,92.9%,76.7%,79.5%,83.7%,58.2%,6.95% (active),88.3%,73.7%
COc1ccc(Cl)cc1Nc1nc(C(F)(F)F)ccc1C(=O)N/N=C/c1ccc([N+](=O)[O-])cc1,0.718% (active),-49.7% (active),9.77% (active),4.96% (active),-12.1% (active),14.5%,-0.273% (active),-1% (active),3.18% (active),2.09% (active),7.15% (active),18.6%,15.9%,5.81% (active),-8.58% (active),11.3%,-27.8% (active),-3.54% (active)
CC1=C(Cl)C(=O)c2cc(C)ccc2C1=O,89.3%,99.6%,92.4%,107%,103%,105%,103%,105%,104%,105%,96.9%,97.9%,105%,105%,91.2%,106%,104%,102%
Cc1ccc(NC(=O)c2sc3nc(C)c(C(O)c4ccccc4)cc3c2N)cc1 (stereo not given),1.92% (active),5.22% (active),18.6%,34.6%,46.1%,14.7%,28.4%,5.7% (active),9.32% (active),7.94% (active),42.3%,61.6%,-13.1% (active),23.1%,19.2%,13.7%,12.1%,16.8%
N#Cc1c(-c2ccc(Cl)cc2)nc(NN=Cc2ccc[nH]2)nc1N1CCOCC1,31.2%,6.36% (active),85.1%,99.6%,72.6%,84.7%,67.9%,45.6%,95%,84.5%,64.9%,16.9%,94.7%,89.2%,70.7%,90.1%,94.1%,36.5%
COc1cc(/C=C/C(=O)N2CCN(C(=O)c3cc(OC)c(OC)c(OC)c3)CC2)ccc1OCCCOc1cc2c(cc1OC)C(=O)N1CCC[C@H]1C=N2,-15.4% (active),15.2%,14.1%,8.34% (active),16%,20.3%,-57.9% (active),-11.9% (active),-2.23% (active),78.6%,7.16% (active),-55.9% (active),-66.4% (active),4.48% (active),7.86% (active),7.83% (active),-39% (active),-19.5% (active)
O=C(/C=C/c1cccc(Oc2ccccc2)c1)c1ccc(Nc2nc(Nc3ccc(F)cc3)nc(Nc3ccc(Cl)cc3)n2)cc1,-14.9% (active),25.4%,104%,99.5%,97.9%,120%,94%,104%,109%,96.8%,95.4%,104%,112%,104%,89.6%,95.1%,67.1%,105%
O=C1/C(=C/c2c[nH]c(=O)[nH]c2=O)SC(=S)N1Cc1ccccc1,99.5%,101%,100%,99%,105%,103%,102%,108%,89%,106%,108%,107%,100%,98.7%,89.4%,103%,101%,101%
